Results reported in PubChem BioAssay (NCI).
The panel holds about 79,000 compounds, 15% with a hit somewhere; the sample as a whole holds those more often. Activity calls are given as the source filed them. No stated cut-off is given here; in the data, active means growth inhibition above about 70%; inactive means the rest.

Experiments:
[1] = NCI Yeast Anticancer Drug Screen. Data for the rad52 strain (AID 147);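 further: 0% = growth of vehicle-treated control cultures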; conditions: S. cerevisiae rad52 mutant growth inhibition, active compounds read high
Procedure, shortened: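 Compounds are applied to a genetically defined yeast strain lacking normal DNA damage repair, and inhibition of growth is expressed relative to cultures given vehicle only.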

[2] = NCI Yeast Anticancer Drug Screen. Data for the wt1 strain (AID 149);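 further: 0% = growth of vehicle-treated wt1 cultures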; conditions: S. cerevisiae wt1 strain (SPY 50644) growth inhibition, active compounds read high
Procedure, shortened: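 Yeast wt1 strain exposed to compounds; growth inhibition measured relative to vehicle-treated controls.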

[3] = NCI Yeast Anticancer Drug Screen. Data for the rad50EPP+ strain (AID 151);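 further: 0% = growth of vehicle-treated control cultures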; conditions: S. cerevisiae rad50 mutant strain, active compounds read high
Procedure, shortened: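 Compounds were applied to the rad50EPP+ yeast strain, which bears a defined DNA repair alteration, and growth inhibition was determined relative to vehicle-treated cultures.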

[4] = NCI Yeast Anticancer Drug Screen. Data for the mgt1 strain (AID 153); conditions: S. cerevisiae mgt1 mutant growth inhibition, active compounds read high
Procedure, shortened: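 Strain: mgt1 yeast, one of a set carrying defined DNA damage repair or cell cycle control alterations. Compound-treated growth compared with vehicle.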

[5] = NCI Yeast Anticancer Drug Screen. Data for the rad50 strain (AID 155);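 further: 0% = growth of vehicle-only cultures of the same strain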; conditions: S. cerevisiae rad50 strain growth inhibition, active compounds read high
Procedure, shortened: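 Yeast carrying a defined DNA repair defect were exposed to test compounds, and growth was compared with vehicle-treated controls to give percent inhibition.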

[6] = NCI Yeast Anticancer Drug Screen. Data for the mec2-1 strain (AID 157); conditions: S. cerevisiae mec2-1 strain, active compounds read high
Procedure, shortened: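 Strain: mec2-1 (DNA repair/cell cycle alteration). Compound exposure, then growth measured; inhibition expressed relative to vehicle.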

[7] = NCI Yeast Anticancer Drug Screen. Data for the rad14 strain (AID 159);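 further: 0% = growth of vehicle-treated control cultures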; conditions: S. cerevisiae rad14 strain growth inhibition, active compounds read high
Procedure, shortened: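 Yeast cells carrying a defined DNA-repair defect were exposed to compounds, and growth inhibition was calculated relative to vehicle-treated control cultures.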

[8] = NCI Yeast Anticancer Drug Screen. Data for the sgs1 mgt1 strain (AID 161);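 further: 0% = growth of cultures given vehicle only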; conditions: S. cerevisiae sgs1 mgt1 strain, active compounds read high
Procedure, shortened: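 Test agents were incubated with a DNA-repair-mutant yeast strain. Growth was then read and compared against vehicle-treated controls.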

[9] = NCI Yeast Anticancer Drug Screen. Data for the CLN2oe strain (AID 163);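 further: 0% = growth of vehicle-only control cultures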; conditions: S. cerevisiae CLN2oe strain, active compounds read high
Procedure, shortened: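 Growth of a genetically modified yeast strain is measured after compound exposure and compared with cultures given vehicle alone.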

[10] = NCI Yeast Anticancer Drug Screen. Data for the cln2 rad14 strain (AID 165);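 further: 0% = growth equal to vehicle treated cultures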; conditions: S. cerevisiae cln2 rad14 strain, active compounds read high
Procedure, shortened: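 Compounds are applied to the cln2 rad14 yeast strain, and growth is then compared with that of vehicle-treated cultures to give inhibition.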

[11] = NCI Yeast Anticancer Drug Screen. Data for the bub3 strain (AID 167); conditions: S. cerevisiae bub3 mutant strain, active compounds read high
Procedure, shortened: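 Compounds were applied to a genetically altered yeast strain carrying a cell-cycle control defect. Growth inhibition was scored against vehicle-treated controls.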

[12] = NCI Yeast Anticancer Drug Screen. Data for the wt2 strain (AID 169);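 further: 0% = growth of vehicle-treated yeast cultures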; conditions: S. cerevisiae wt2 strain growth inhibition, active compounds read high
Procedure, shortened: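 This strain belongs to a panel of yeast strains with defined genetic alterations in DNA damage repair or cell cycle control. Compounds are applied, and growth inhibition is measured against vehicle-treated cultures.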

[13] = NCI Yeast Anticancer Drug Screen. Data for the mlh1 strain (AID 171);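 further: 0% = growth of vehicle-treated control cultures of the same strain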; conditions: S. cerevisiae mlh1 strain growth inhibition, active compounds read high
Procedure, shortened: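 Growth of the mutant yeast strain after compound exposure, expressed as inhibition relative to vehicle-only controls.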

[14] = NCI Yeast Anticancer Drug Screen. Data for the sgs1 strain (AID 173);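 further: 0% = growth of vehicle-only control cultures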; conditions: S. cerevisiae sgs1 mutant, active compounds read high
Procedure, shortened: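 Growth of a yeast strain bearing a defined genetic alteration is measured after compound treatment. Inhibition is expressed relative to vehicle-only controls.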

[15] = NCI Yeast Anticancer Drug Screen. Data for the mlh1 rad18 strain (AID 175); conditions: S. cerevisiae mlh1 rad18 strain growth inhibition, active compounds read high
Procedure, shortened: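 Read-out is yeast growth inhibition, calculated against vehicle-only controls. The compound was applied to a strain engineered with DNA damage repair alterations.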

[16] = NCI Yeast Anticancer Drug Screen. Data for the rad18 strain (AID 177); conditions: S. cerevisiae rad18 mutant growth inhibition, active compounds read high
Procedure, shortened: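 Growth of the mutant yeast strain after compound exposure, normalised to vehicle-only cultures.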

[17] = at 5.0 µM (retest, dose inferred, filed as 0.5)
[18] = at 50.0 µM (retest, dose inferred, filed as 5.0)

Measured: growth inhibition

O=C(c1ccc(Cl)cc1)C1OC12C(=O)Nc1ccccc12 (stereo unspecified)
inactive: [1]; at 1.2 µM 20% | [2]; at 1.2 µM 1% | [2]; at 3.7 µM 25% | [3]; at 1.2 µM 17% | [4]; at 1.2 µM 31% | [5]; at 1.2 µM 13% | [6]; at 1.2 µM 38% | [7]; at 1.2 µM 24% | [9]; at 1.2 µM 5% | [9]; at 3.7 µM 40% | [11]; at 1.2 µM 43% | [12]; at 1.2 µM 9% | [13]; at 1.2 µM 8% | [14]; at 1.2 µM 8% | [16]; at 1.2 µM 6%
active: [1]; at 3.7 µM 99% | [1]; at 11.0 µM 99% | [1]; at 33.0 µM 99% | [1]; at 100.0 µM 99% | [2]; at 11.0 µM 98% | [2]; at 33.0 µM 98% | [2]; at 100.0 µM 99% | [3]; at 3.7 µM 99% | [3]; at 11.0 µM 99% | [3]; at 33.0 µM 99% | [3]; at 100.0 µM 99% | [4]; at 3.7 µM 100% | [4]; at 11.0 µM 100% | [4]; at 33.0 µM 100% | [4]; at 100.0 µM 99% | [5]; at 3.7 µM 99% | [5]; [17] 100% | [5]; at 11.0 µM 99% | [5]; at 33.0 µM 99% | [5]; [18] 99% | [5]; at 50.0 µM 99.5% | [5]; at 100.0 µM 99% | [6]; at 3.7 µM 99% | [6]; [17] 100% | [6]; at 11.0 µM 99% | [6]; at 33.0 µM 99% | [6]; [18] 100% | [6]; at 50.0 µM 99.7% | [6]; at 100.0 µM 99% | [7]; at 3.7 µM 99% | [7]; at 11.0 µM 99% | [7]; at 33.0 µM 99% | [7]; at 100.0 µM 99% | [8]; [17] 100% | [8]; [18] 100% | [8]; at 50.0 µM 99.5% | [9]; at 11.0 µM 99% | [9]; at 33.0 µM 99% | [9]; at 100.0 µM 98% | [10]; [17] 100% | [10]; [18] 100% | [10]; at 50.0 µM 99.7% | [11]; at 3.7 µM 99% | [11]; [17] 100% | [11]; at 11.0 µM 99% | [11]; at 33.0 µM 99% | [11]; [18] 100% | [11]; at 50.0 µM 99.7% | [11]; at 100.0 µM 99% | [12]; at 3.7 µM 99% | [12]; at 11.0 µM 99% | [12]; at 33.0 µM 99% | [12]; at 100.0 µM 99% | [13]; at 3.7 µM 99% | [13]; at 11.0 µM 99% | [13]; at 33.0 µM 99% | [13]; at 100.0 µM 99% | [14]; at 3.7 µM 99% | [14]; at 11.0 µM 99% | [14]; at 33.0 µM 99% | [14]; at 100.0 µM 99% | [15]; [17] 100% | [15]; [18] 100% | [15]; at 50.0 µM 99.5% | [16]; at 3.7 µM 99% | [16]; at 11.0 µM 99% | [16]; at 33.0 µM 98% | [16]; at 100.0 µM 99%

COC(=O)C1=C(C)NC(C)=C(C(=O)OC)C1c1cccc(/[N+]([O-])=C/c2ccccc2)c1
inactive: [1]; at 1.2 µM 1% | [1]; at 3.7 µM 2% | [1]; at 11.0 µM 9% | [1]; at 33.0 µM 23% | [2]; at 1.2 µM 2% | [2]; at 3.7 µM 4% | [2]; at 11.0 µM 8% | [2]; at 33.0 µM 18% | [2]; at 100.0 µM 50% | [3]; at 1.2 µM -1% | [3]; at 3.7 µM -3% | [3]; at 11.0 µM -4% | [3]; at 33.0 µM 1% | [3]; at 100.0 µM 15% | [4]; at 1.2 µM 1% | [4]; at 3.7 µM 4% | [4]; at 11.0 µM 13% | [4]; at 33.0 µM 33% | [5]; at 1.2 µM -3% | [5]; at 3.7 µM -9% | [5]; [17] 11% | [5]; at 11.0 µM -9% | [5]; at 33.0 µM 29% | [5]; [18] 35% | [5]; at 50.0 µM 64.8% | [6]; at 1.2 µM 3% | [6]; at 3.7 µM 5% | [6]; [17] 11% | [6]; at 11.0 µM 13% | [6]; at 33.0 µM 34% | [6]; [18] 25% | [6]; at 50.0 µM 40.5% | [7]; at 1.2 µM 2% | [7]; at 3.7 µM 4% | [7]; at 11.0 µM 16% | [7]; at 33.0 µM 34% | [8]; [17] 51% | [8]; [18] 50% | [8]; at 50.0 µM 51.1% | [9]; at 1.2 µM 4% | [9]; at 3.7 µM 6% | [9]; at 11.0 µM 13% | [9]; at 33.0 µM 33% | [10]; [17] 6% | [10]; [18] 33% | [10]; at 50.0 µM 44.8% | [11]; at 1.2 µM 1% | [11]; at 3.7 µM 4% | [11]; [17] 43% | [11]; at 11.0 µM 10% | [11]; at 33.0 µM 30% | [11]; at 50.0 µM 59.6% | [12]; at 1.2 µM 0% | [12]; at 3.7 µM 1% | [12]; at 11.0 µM 8% | [12]; at 33.0 µM 32% | [13]; at 1.2 µM 3% | [13]; at 3.7 µM 3% | [13]; at 11.0 µM 12% | [13]; at 33.0 µM 39% | [14]; at 1.2 µM 1% | [14]; at 3.7 µM 5% | [14]; at 11.0 µM 12% | [15]; [17] 4% | [15]; [18] 40% | [15]; at 50.0 µM 66% | [16]; at 1.2 µM 2% | [16]; at 3.7 µM 7% | [16]; at 11.0 µM 17% | [16]; at 33.0 µM 48%
active: [1]; at 100.0 µM 90% | [4]; at 100.0 µM 96% | [5]; at 100.0 µM 83% | [6]; at 100.0 µM 83% | [7]; at 100.0 µM 92% | [9]; at 100.0 µM 74% | [11]; [18] 79% | [11]; at 100.0 µM 91% | [12]; at 100.0 µM 95% | [13]; at 100.0 µM 96% | [14]; at 33.0 µM 71% | [14]; at 100.0 µM 96% | [16]; at 100.0 µM 93%
